Gli-Sufu block: blocks Gli-Sufu signaling in a luciferase reporter; Sufu-KO-LIGHT fibroblasts, Gli luciferase reporter luminescence; hit rate 0.74% among 340,000; inhibition, % at 5 µM;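 active means inhibition above about 55%, limit read from the data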;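 further: 0% = DMSO-treated cells and 100% = wells with medium but no cells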
Jurkat NFkB inh: lowers PMA/ionomycin-induced NF-kB signal in Jurkat cells | AID 435003 | PMA/ionomycin-induced NF-kB luciferase reporter, luminescence | hit rate 0.53% among 330,000 | inhibition, % at 4 µM; in the data active means inhibition above about 50%
Mdm2-MdmX inh: disrupts the human Mdm2-MdmX interaction; O15151+Q00987; SaOS-2 split-luciferase Mdm2/MdmX complementation, luminescence; inhibition, % at 8 µM; hit rate 3% among 330,000;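 active means inhibition of at least 50% at 8 µM in the primary screen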
Target sequence (O15151 whole entry, looked up): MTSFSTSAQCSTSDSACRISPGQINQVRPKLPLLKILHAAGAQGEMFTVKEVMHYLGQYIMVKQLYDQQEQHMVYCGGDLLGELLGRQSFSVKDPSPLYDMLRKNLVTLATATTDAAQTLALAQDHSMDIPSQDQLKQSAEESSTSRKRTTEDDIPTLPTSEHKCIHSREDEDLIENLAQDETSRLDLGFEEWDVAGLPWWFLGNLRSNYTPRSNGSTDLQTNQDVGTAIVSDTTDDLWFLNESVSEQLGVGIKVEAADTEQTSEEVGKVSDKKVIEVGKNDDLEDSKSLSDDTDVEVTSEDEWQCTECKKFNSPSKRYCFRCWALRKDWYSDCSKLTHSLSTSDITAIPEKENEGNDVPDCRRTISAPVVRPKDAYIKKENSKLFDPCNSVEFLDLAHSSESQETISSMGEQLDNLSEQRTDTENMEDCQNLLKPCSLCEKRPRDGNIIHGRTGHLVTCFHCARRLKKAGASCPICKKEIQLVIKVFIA
Target sequence (Q00987 whole entry, looked up): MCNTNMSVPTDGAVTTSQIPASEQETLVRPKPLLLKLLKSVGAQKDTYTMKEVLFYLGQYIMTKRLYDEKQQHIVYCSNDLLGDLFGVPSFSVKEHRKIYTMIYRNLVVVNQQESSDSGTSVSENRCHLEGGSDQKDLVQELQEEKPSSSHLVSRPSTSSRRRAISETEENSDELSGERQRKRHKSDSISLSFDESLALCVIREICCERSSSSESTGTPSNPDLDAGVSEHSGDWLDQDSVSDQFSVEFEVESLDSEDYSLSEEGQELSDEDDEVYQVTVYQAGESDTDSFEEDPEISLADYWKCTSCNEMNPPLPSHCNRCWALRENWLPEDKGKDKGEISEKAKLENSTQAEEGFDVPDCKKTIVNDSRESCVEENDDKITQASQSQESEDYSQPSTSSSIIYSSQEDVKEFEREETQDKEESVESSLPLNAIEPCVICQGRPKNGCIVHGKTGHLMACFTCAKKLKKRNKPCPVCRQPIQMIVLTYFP
Beta apoptosis: beta cell apoptosis inhibition; INS-1E cytokine-induced death, ATP luminescence, 48 h; percent of positive-control rescue, neutral wells zero; protection from apoptosis, % (concentration not given with the values); hit rate 0.8% among 300,000; AID 435005;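 active means Every replicate reaches about 75%, or at least half do and their mean reaches it too, limit read from the data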;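 further: 0% = cytokine-treated negative control wells and 100% = positive control rescue; higher means more ATP so stronger rescue from cytokine killing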
697 NFkB inh: lowers PMA/ionomycin-induced NF-kB signal in 697 B cells; inhibition, % at 4 µM; hit rate 0.33% among 330,000; AID 435022; 697 B-cell NF-kB luciferase reporter, 16 h; in the data active means inhibition above about 35%
Mdm2 MdmX conf: confirmation of human Mdm2/MdmX interaction inhibitors; shares compounds with Mdm2-MdmX inh; Mdm2-MdmX binding, luminescent assay; inhibition, % at 8 µM; hit rate 55% among 10,000; AID 489028; in the data active means inhibition above about 40%
FLuc counter: counter-screen for Mdm2/MdmX inhibitors: full-length luciferase; shares compounds with Mdm2-MdmX inh; SaOS-2 full-length luciferase counterscreen, luminescence; inhibition, % at 8 µM; hit rate 77% among 6,200;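 active means mean inhibition at 8 µM reaching about 37%, which flags the compound as non-specific, limit read from the data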;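 further: p53-null SaOS-2 cells with luciferase driven by a doxycycline-inducible promoter; compound on cells about two nights before reading with doxycycline added after day one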
* hit, by the source's call; ! = not confirmed by another sample. Sampled rows, rich in hits. Any-hit rate of the full collection: about 4%.

How did COc1ccc2cc1Oc1ccc(cc1)C[C@H]1c3cc(c(OC)cc3CCN1C)Oc1c(OC)c(OC)cc3c1[C@H](C2)N(C)CC3 do in these assays?
Gli-Sufu block: 16; Jurkat NFkB inh: 47; Mdm2-MdmX inh: 100*; Beta apoptosis: 5; 697 NFkB inh: 15; Mdm2 MdmX conf: 100*; FLuc counter: 52*

Results for CCOC(=O)c1sc(NC(=O)CN2CCN(c3ccccc3)CC2)nc1C ?
Gli-Sufu block: -4; Jurkat NFkB inh: -11; Mdm2-MdmX inh: 16; Beta apoptosis: -1; 697 NFkB inh: -5

Results for CSCCC(NC(=O)c1ccccc1Br)C(=O)NNC(=O)c1ccco1 (centres undefined) ?
Gli-Sufu block: -8; Jurkat NFkB inh: -3; Mdm2-MdmX inh: 11; Beta apoptosis: -8; 697 NFkB inh: 14

Results for CCOc1ccc(/C=N/NC(=O)COc2ccccc2-c2ccccc2)cc1 ?
Gli-Sufu block: -1; Jurkat NFkB inh: 16; Mdm2-MdmX inh: 51*; Beta apoptosis: 3; 697 NFkB inh: -9; Mdm2 MdmX conf: 44*; FLuc counter: 52*

What do the screens show for `Cc1cccn2c(=O)nc(SCC(=O)Nc3ccc4c(c3)OCCO4)nc12`?
Gli-Sufu block: -3; Jurkat NFkB inh: -20; Mdm2-MdmX inh: 23; Beta apoptosis: 3; 697 NFkB inh: -11

Results for O=C(Nc1nc(-c2ccccc2)cs1)C1CCCN(S(=O)(=O)c2ccccc2)C1 (centres undefined) ?
Gli-Sufu block: -8; Jurkat NFkB inh: 12; Mdm2-MdmX inh: 78*; 697 NFkB inh: -72; Mdm2 MdmX conf: 65*; FLuc counter: 79*

Results for COc1ccc([C@@H]2C=C(C(=O)O)O[C@H](OCCCCO)C2)cc1 ?
Gli-Sufu block: 10; Jurkat NFkB inh: 15; Mdm2-MdmX inh: 12; Beta apoptosis: -21; 697 NFkB inh: 16

How did Cc1cc(C(=O)CSc2nnnn2C)c(C)n1CCc1ccc(Cl)cc1 do in these assays?
Gli-Sufu block: -5; Jurkat NFkB inh: 12; Mdm2-MdmX inh: 55*; Beta apoptosis: -7; 697 NFkB inh: 24; Mdm2 MdmX conf: 29

What do the screens show for `C/C(=N\NC(N)=S)C1=CCC2C3CC[C@H]4CC(O)CC[C@]4(C)C3CC[C@]12C` (some centres undefined)?
Gli-Sufu block: 26; Jurkat NFkB inh: 14; Mdm2-MdmX inh: 75*; 697 NFkB inh: -9; Mdm2 MdmX conf: 15

What do the screens show for `CC(=O)c1ccc(NC(=S)N2CCN(CCN3C(=O)c4cccc5cccc(c45)C3=O)CC2)cc1`?
Gli-Sufu block: 1; Jurkat NFkB inh: -1; Mdm2-MdmX inh: 28; Beta apoptosis: 4; 697 NFkB inh: 11

What do the screens show for `CCn1cc(C(=O)Nc2ccc(C)cc2[N+](=O)[O-])c(C)n1`?
Gli-Sufu block: 1; Jurkat NFkB inh: -9; Mdm2-MdmX inh: 7; Beta apoptosis: -8; 697 NFkB inh: -19

How did CC(C)C[C@H](NC(=O)c1[nH]cnc1C(=O)Nc1ccccc1)C(=O)OC(C)(C)C do in these assays?
Gli-Sufu block: -3; Jurkat NFkB inh: 14; Mdm2-MdmX inh: 57*; Beta apoptosis: 36; 697 NFkB inh: -11; Mdm2 MdmX conf: 15

How did CC1CC(C)CN(C(=O)CCc2ccccc2)C1 (centres undefined) do in these assays?
Gli-Sufu block: -1; Jurkat NFkB inh: -6; Mdm2-MdmX inh: -2; Beta apoptosis: -3; 697 NFkB inh: 14

What do the screens show for `COc1cc2c3nnc(-c4ccc(F)cc4)c-3cn(Cc3cccc(F)c3)c2cc1OC`?
Gli-Sufu block: 9; Jurkat NFkB inh: 5; Mdm2-MdmX inh: 89*; Beta apoptosis: -2; 697 NFkB inh: 8; Mdm2 MdmX conf: 100*; FLuc counter: 50*

How did COc1ccc(-c2nc3cnccn3c2NCc2ccccc2)cc1SC1CCCCC1 do in these assays?
Gli-Sufu block: 6; Jurkat NFkB inh: 3; Mdm2-MdmX inh: 20; Beta apoptosis: 10; 697 NFkB inh: 12

Results for Cc1nc(Sc2ccc(Br)cc2)c(C#N)c(C)c1[N+](=O)[O-] ?
Gli-Sufu block: 5; Jurkat NFkB inh: -22; Mdm2-MdmX inh: 53*; Beta apoptosis: 0; 697 NFkB inh: -4; Mdm2 MdmX conf: 32

Results for COc1cccc(N2C(=NC(=O)C3CCCCC3)SC3CS(=O)(=O)CC32)c1 (centres undefined) ?
Gli-Sufu block: -31; Jurkat NFkB inh: 5; Mdm2-MdmX inh: 5; Beta apoptosis: -3; 697 NFkB inh: -8

How did COc1ccc(-n2nc3c(N4CCC(C(=O)NCc5cccc(C)c5)CC4)nnc(C)c3c2C)cc1 do in these assays?
Gli-Sufu block: 74*; Jurkat NFkB inh: 19; Mdm2-MdmX inh: 99*; Beta apoptosis: 37; 697 NFkB inh: -38; Mdm2 MdmX conf: 45*; FLuc counter: 48*

Results for CCOC(=O)c1nnn2c1nc(Nc1cccc(C(F)(F)F)c1)c1ccccc12 ?
Gli-Sufu block: 12; Jurkat NFkB inh: 35; Mdm2-MdmX inh: 82*; Beta apoptosis: 58; 697 NFkB inh: -6; Mdm2 MdmX conf: 30

How did Cc1ccc(S(=O)(=O)NC(=O)Nc2ccc(C)cn2)cc1 do in these assays?
Gli-Sufu block: 12; Jurkat NFkB inh: 1; Mdm2-MdmX inh: -2; 697 NFkB inh: -4

What do the screens show for `Cc1nc(N/N=C/c2ccc(O)cc2)c2cnn(-c3ccccc3)c2n1`?
Gli-Sufu block: 13; Jurkat NFkB inh: 3; Mdm2-MdmX inh: 59*; Beta apoptosis: 1; 697 NFkB inh: -16; Mdm2 MdmX conf: -3

What do the screens show for `Cc1cc(N2CCOCC2)nc(C(C)C)n1`?
Gli-Sufu block: -13; Jurkat NFkB inh: -5; Mdm2-MdmX inh: 0; Beta apoptosis: -6; 697 NFkB inh: 3

How did CC(C)c1nnc(NC(=O)c2nc(S(=O)(=O)Cc3ccccc3F)ncc2Cl)s1 do in these assays?
Gli-Sufu block: 3; Jurkat NFkB inh: 7; Mdm2-MdmX inh: 97*; Beta apoptosis: -27; 697 NFkB inh: -214; Mdm2 MdmX conf: 46*; FLuc counter: 5

What do the screens show for `COc1ccc(C(=O)Nc2sc3c(c2C(=O)O)CC(C)(C)OC3)cc1`?
Gli-Sufu block: -2; Jurkat NFkB inh: 5; Mdm2-MdmX inh: 3; Beta apoptosis: -9; 697 NFkB inh: -12

Results for CCC(C(=O)c1ccc(O)cc1)c1ccccc1 (centres undefined) ?
Gli-Sufu block: -3; Jurkat NFkB inh: -1; Mdm2-MdmX inh: 21; Beta apoptosis: -4; 697 NFkB inh: -22

How did Cc1cccc(N2CCN(C(=O)CCC(=O)N3Cc4ccccc4Oc4ncccc43)CC2)c1C do in these assays?
Gli-Sufu block: 20; Jurkat NFkB inh: 9; Mdm2-MdmX inh: 2; Beta apoptosis: -1; 697 NFkB inh: -17

Screening results as filed in PubChem.
